Nrf2 activator: Nrf2 pathway activation; 0.31% of 410,000 active; AREc32 ARE-luciferase reporter (MCF7-derived line), luminescence, 24 h; AID 624171; Potency, µM (series often up to 46.1 µM), without a hit: top-dose activation, actives largely listed as activators; also: % of control where 0% means no effect; nearly all actives have a fitted effect of over 65% in size
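Reporter line AREc32 (ARE-Fluc), seeded overnight in OPTI-MEM with 5% FBS; compound pin-transferred, 24 hr at 37 deg C, 5% CO2; luminescent read-out.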
S2 tox: reduces viability in counter-screen for ATXN expression inhibitors | S2 cells (HEK-293 line with an ATXN2-luciferase reporter) viability, CellTiter-Fluor protease fluorescence, 24 h | Potency, µM (top dose mostly 56.7 µM), usual class: cytotoxic | 0.49% of 400,000 active; also: nearly all actives have a fitted effect of over 40% in size
A549 viability: counter-screen for Nrf2 inhibitors: cytotoxicity in A549 cells; A549 ARE-Fluc cells, CellTiter-Fluor viability, 18-24 h; Potency, µM (highest dose often 46 µM), for the others: top-dose activity change, negative = cytotoxicity, actives largely listed as inhibitors; 0.16% of 390,000 active; also: % is scaled to controls: 0 for no effect and ±100 for the full control effect
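A549 ARE_Fluc cells in 5% FBS OPTI-MEM were exposed to compounds in concentration-response for 18-24 h at 37 deg C. Viability was read by CellTiter-Fluor fluorescence (Ex 405/Em 525) after 30 min, before the luciferase read.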
ATXN2 expr inh: inhibitors of ATXN2 expression; HEK-293 ATXN2-luciferase reporter, luminescence, 24 h; Potency, µM (top dose mostly 57 µM), for the others: top-dose activity change, negative = inhibition, usual class: inhibitors; 0.72% of 360,000 active; AID 1745845; also: % is scaled to controls: 0 for no effect and ±100 for the full control effect; nearly all actives have a fitted effect of over 55% in size
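ATXN2-luciferase reporter cells (luciferase flanked by upstream and downstream ATXN2 gene portions) were treated 24 h at 37 °C with compounds at up to 57 uM. SteadyGlo luminescence gave expression; GF-AFC fluorescence gave viability.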
Nrf2 block: inhibitors of Nrf2 signaling | Potency, µM (doses to about 46 µM), without a hit: at the top dose activity change, negative = inhibition, most hits filed as inhibitors | 2.1% of 360,000 active | A549 ARE-Fluc reporter, luciferase luminescence, 18-24 h | AID 504444; also: % is scaled to controls: 0 for no effect and ±100 for the full control effect; nearly all actives have a fitted effect of over 60% in size
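Two sequential reads on A549 ARE_Fluc cells exposed to compound for 18-24 h: a CellTiter-Fluor fluorescence read for viability, then a luciferase luminescence read for Nrf2/ARE activity.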
* marks the source's active call; other numbers are inactive results; i = inactive; u = inconclusive; x = no result given; [ ] = another dose, or the depositor's remark. Only some compounds are listed: those with a hit (about 2.9% of all), similar ones and a draw of the others. Calls follow the shape of the dose curve; as a rule, active = well fitted curve in the direction sought with a large enough effect; inconclusive = small, poorly fitted or top-dose-only effect, or another doubt; inactive = no such curve, though single readings can be large; an effect the other way counts as inactive or inconclusive. Potency is read from the fitted curve at half-maximal effect.

SMILES	Nrf2 activator	S2 tox	A549 viability	ATXN2 expr inh	Nrf2 block
OC[C@H]1O[C@@H](O[C@H]2[C@@H](O)[C@@](O)(CO)O[C@@H]2CO)[C@H](O)[C@@H](O)[C@@H]1O	x	x	x	1%	x
Nc1cccc2nc3ccccc3cc12	0%	x	0%	7.9µM*	u
O=C(/C=C/Nc1ccc(F)c(F)c1)c1ccc(Br)cc1	13%	i	2%	43%	u
CC(/C=N/NC(=O)c1ccccn1)=C\c1ccco1	u	i	40%	x	15%
CN(C)c1ccc(C(=O)Nc2cccc(S(=O)(=O)N3CCCC3)c2)cc1	-1%	i	-9%	17%	-25%
COc1cc([C@H]2c3[nH]c4ccccc4c3C[C@H]3C(=O)N4[C@@H](c5cc(OC)c(OC)c(OC)c5)c5[nH]c6ccccc6c5C[C@H]4C(=O)N23)cc(OC)c1OC	1%	16µM*	-10%	u	-17%
O=C(NC(=S)N(Cc1ccccc1)Cc1ccccc1)c1ccccc1F	7%	i	-19%	-25%	12µM*
CN(CC(=O)Nc1ccc(F)cc1)C(=O)c1cccc(S(=O)(=O)N2CCN(c3ccc(F)cc3)CC2)c1	1%	i	-22%	-23%	21µM*
COc1ccc(-c2nnc3n2N=C(c2ccccc2OC)CS3)c(OC)c1	x	x	-9%	x	2%
O=C(COc1ccc2ccccc2c1)Nc1ccc(Cc2ccncc2)cc1	0%	i	-27%	-19%	15µM*
CCOC(=O)c1cnc2c(ccc3ccccc32)c1Nc1cccc(OC)c1	-1%	i	-7%	3%	10%
Cc1cc(F)cc(-c2cc(C(=O)NCc3cccc(Cl)c3)[nH]n2)c1	-1%	i	x	-5%	x
Cc1ccc(C)c(Cn2c(-c3cccs3)nc3ccccc32)c1	7%	u	u	u	23µM*
O=c1c2cc3c(cc2nc2sc(Nc4ccc(F)c(Cl)c4)nn12)OCO3	0%	i	2%	4%	0%[9.27 µM]
Cc1cccc(CNc2ncnc3ccc(-c4ccoc4)cc23)c1	-1%	i	-16%	-14%	18µM*
Cc1ncc2c(c1CNC(=O)c1cncs1)CCN(C(=O)c1cc(F)c(F)cc1F)C2	x	i	x	x	x
Cc1nn(C(=O)c2ccccc2F)c(C)c1S(=O)(=O)N1CCOCC1	0%	i	-11%	12%	x
CCOc1ccccc1C(=O)Nc1cc2c(cc1N1CCCCC1)n(C)c(=O)n2C	4%	u	u	u	23µM*
CC[N+]1=C(C)C(C)(C)c2cc(C)ccc21	-1%	u	-18%	u	10µM*
O=C(c1cc2ccccc2o1)c1cccs1	22µM*	i	0%	58%	u
CC(Nc1cccc2ccccc12)C(=O)N/N=C/c1ccc([N+](=O)[O-])cc1 (configuration not stated)	1%	i	-9%	-12%	-12%
Clc1ccccc1C1=CC(c2ccco2)n2ncnc2N1 (configuration not stated)	11µM*	x	1%	-21%	4%
CCOC(=O)c1ccc(N2C(=O)c3[nH]nc(-c4ccc(OC)cc4)c3C2c2cccc(O)c2)cc1 (configuration not stated)	-4%	x	-28%	u	u
COc1ccc(NS(=O)(=O)c2cccc(C(=O)OCC(=O)N3CCN(c4ccc(OC)cc4)CC3)c2)cc1	0%	i	-19%	-22%	21µM*
O=C(OCc1cc(=O)n2c3c(sc2n1)CCCC3)c1cccc(NC(=O)c2ccccc2F)c1	1%	x	-8%	x	x
CC(=O)N1c2ccc(S(=O)(=O)NCCc3ccc(Cl)cc3)cc2CC1C (configuration not stated)	2%	i	-7%	x	-3%
COc1ccc(/C(C)=N/NC(=O)c2nnn(-c3nonc3N)c2CN(C)c2ccccc2)cc1	0%	u	-13%	-12%	16µM*
CCc1ccc(-n2nc(CO)c(C(=O)NCc3ccccc3Cl)n2)cc1	0%	x	1%	x	-2%
Cc1ccc(OCC(=O)Nc2ccc(Cl)cc2)c(-n2nc3ccccc3n2)c1	-1%	x	-4%	35µM*	2%
Cc1ccc(C)c(NC(=O)CN(C)C(=O)c2cccc(S(=O)(=O)N3CCN(Cc4ccccc4)CC3)c2)c1	2%	i	-9%	-13%	12µM*

Assay outcomes as filed in PubChem.
